The results in this text go back to PubChem BioAssay (NCI).

Structures are written as SMILES. About 83,000 compounds went through this panel and 20% of them were active in at least one assay; those are over-represented in the sample as a whole.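 Growth was measured after 48 h exposure to one concentration of compound in 96-well plates. Values under 10 count as active.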 The source made the active and inactive calls.

This test has as its system HL-60(TB) leukemia. The experiment in a line: NCI-60 one-dose screen, 48 h (100 = growth as untreated, 0 = no growth, -100 = all killed). As to conditions: 10 µM unless noted.
With `COc1ccc(C2CC(c3cccc(Nc4ccncc4)c3)=NN2c2cc(Cl)cc(Cl)c2)cc1` (stereo not given), the growth was 4.35% (active).
For the compound `COc1ccccc1C(=O)NC(=S)Nc1ccc(-c2nc3ccccc3[nH]2)cc1`, the growth was 59.7% (inactive).
Take `COc1cc(/C=C/C(=O)/C=C/c2cc(OC)c3c(c2)OCO3)cc2c1OCO2`: the growth is 68.6% (inactive).
On to `O=C(c1ccccc1)N(C(=S)NCCc1ccc(Cl)cc1)c1ccccc1`, for which the growth is 54.4% (inactive).
Turning to `Clc1ccc(-n2ncc3c(NCCCN4CCOCC4)ncnc32)cc1`, the growth is 86% (inactive).
With `c1ccc2c(c1)ncn2-c1nc2ccccc2n2c1nc1ccccc12`, the growth is 102% (inactive).
For `O=C(COc1cccc(/C=C2\Oc3ccccc3C2=O)c1)c1ccc([N+](=O)[O-])cc1` the value was 83.7% (inactive); for `C=C(C)[C@@H]1CC[C@]2(/C=N/Nc3ccncc3)CC[C@]3(C)[C@H](CC[C@@H]4[C@@]5(C)CCCNC(C)(C)[C@@H]5CC[C@]43C)[C@@H]12`, 58.5% (inactive); for `CC1=CN2C(=NC3=C(CCCC/C3=C\c3ccccc3)C2c2ccccc2)S1` (stereo not given), 102% (inactive).
Consider `OCCN(CCO)C(=S)S`, for which the growth is 104% (inactive).
Consider `Cc1ccc(-c2nc([P+](c3ccccc3)(c3ccccc3)c3ccccc3)c(S(=O)(=O)c3ccc(C)cc3)o2)cc1`, for which the growth was -14.4% (active).
Take `O=C(N/N=C/c1cccc(O)c1O)c1ccccc1`: the growth is 19.1% (inactive).
`COc1cc(/C=C/C(=O)c2c(C)oc3nc[nH]c(=O)c23)ccc1O`: the growth was 117% (inactive).
The figure for `COc1ccc(CN(c2ccc(C)cc2)C2OC(=O)c3ccccc32)cc1OC` (stereo not given) is 96.9% (inactive).
For the compound `c1ccc([C@H]2CN3CCSC3=N2)cc1`, the growth was 99.1% (inactive).
Consider `COc1cc(/C=C/C(=O)c2cc(-c3ccc(C(F)(F)F)cc3)ccc2O)cc(OC)c1OC`, for which the growth was 13.9% (inactive).
Consider `COc1ccc2c(c1)c(C(=O)c1nc(-c3cn(C)c4ccccc34)no1)cn2C`, for which the growth is 92% (inactive).
On to `COc1ccccc1NC1=C(N2CCCCC2)C(=O)c2ccccc2C1=O`, for which the growth was 72.6% (inactive).
On to `O=C(Nc1ccc(F)cc1)c1c(NC(=O)C(F)(F)F)sc2c1CCCCC2`, for which the growth was 17.1% (inactive).
As to `CCN(CC)CC(=O)Nc1c(C)ccc(N)c1C`, the growth is 74.2% (inactive).
As to `COc1cc(/C=C/c2cc(/C=C/c3ccc(O)c(OC)c3)n(C(=O)c3ccccc3Br)n2)ccc1O`, the growth was -23.9% (active).
As for `O=C(CCCCCCN1CC(=O)N2[C@@H](c3ccccc3Cl)c3[nH]c4ccccc4c3C[C@H]2C1=O)NO`, the growth is 55% (inactive).
For `NNc1ncnc2nc[nH]c12`, the growth is 35.3% (inactive).
The figure for `Cn1cc(-c2ccc(-c3cn(C)c4ccc(Cl)cc34)[nH]2)c2cc(Cl)ccc21` is -37.8% (active); for `COc1ccc(C(=O)Nc2nc(-c3ccc(Cl)cc3)cs2)cc1` it is 105% (inactive); for `COc1ccc(C(=O)/C=C/c2sc(Cl)nc2Cl)cc1` it is 32.3% (inactive).
As to `FC(F)(F)c1ccc(-c2cnc(-n3cc(COCCN4CCCCC4)nn3)nc2NC2CCCCCC2)cc1`, the growth was -63.1% (active).
In the case of `CCN1C(=O)C(C)C=C(C)C=C1C` (stereo not given), the growth was 94.4% (inactive).
On to `COC(=O)CNS(=O)(=O)c1ccc2c(c1)Cc1cc(S(=O)(=O)NCC(=O)OC)ccc1-2`, for which the growth was 98.5% (inactive).
For `CCCCCCCCCCCCCCCCCC1OCC(COC(=O)O[C@]2(CC)C(=O)OCc3c2cc2n(c3=O)Cc3cc4ccccc4nc3-2)O1` (stereo not given in full) the value was 102% (inactive); for `COC(=O)c1oc2c(C(C)=O)c(OCCCN(C)C)ccc2c1C`, 75.3% (inactive).
As to `C(CCCC1=NCCO1)CCCC1=NCCO1`, the growth was 112% (inactive).
For `COc1ccc2c3c(c(OCCCN(C)C)nc2c1)-c1ccc(Cl)cc1C3=O` the value was 70.7% (inactive).
Consider `O=[N+]([O-])c1ccccc1Sc1ccccc1[N+](=O)[O-]`, for which the growth was 111% (inactive).
Regarding `N=C(N)SCc1cccc2c(CSC(=N)N)cccc12`, the growth is 93.4% (inactive).
In the case of `CCCCCOC(=O)Nc1nc(=O)n(C2O[C@H](C)[C@@H](O)[C@H]2O)cc1F` (stereo not given in full), the growth is 92.8% (inactive).
Consider `O=C1/C(=C\c2ccc[nH]2)c2ccccc2N1c1ccccc1`, for which the growth was 94.4% (inactive).
With `C(CCCSC1=NCCN1)CCSC1=NCCN1`, the growth is 76.2% (inactive).
Consider `Cc1ccc(S(=O)(=O)n2cc(C3C(Cl)C(=O)N3c3ccc(N4CCOCC4=O)cc3)c3ccccc32)cc1` (stereo not given), for which the growth was 22.1% (inactive).
As to `Cc1nc2c(c(=O)[nH]1)OCN(Cc1ccccc1)C2`, the growth was 96.5% (inactive).
